# Hit rate of the full screen: of about 310,000 compounds, about 14,000 (4.5%) showed an effect of 50% or more. Effects have a minus sign here. This is one part of a sample in which strong results are shown more often than they occur.
# Biological target: human ether-à-go-go-related gene (hERG) potassium channel (human, UniProt Q12809)
# Assay: primary screen, population patch clamp on CHO cells stably expressing hERG; higher = less effect of the substance
# 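Note: peak tail current of the secondary pulse compared with the same well before compound.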
# human ether-à-go-go-related gene (hERG) potassium channel, sequence (Q12809 whole entry, looked up): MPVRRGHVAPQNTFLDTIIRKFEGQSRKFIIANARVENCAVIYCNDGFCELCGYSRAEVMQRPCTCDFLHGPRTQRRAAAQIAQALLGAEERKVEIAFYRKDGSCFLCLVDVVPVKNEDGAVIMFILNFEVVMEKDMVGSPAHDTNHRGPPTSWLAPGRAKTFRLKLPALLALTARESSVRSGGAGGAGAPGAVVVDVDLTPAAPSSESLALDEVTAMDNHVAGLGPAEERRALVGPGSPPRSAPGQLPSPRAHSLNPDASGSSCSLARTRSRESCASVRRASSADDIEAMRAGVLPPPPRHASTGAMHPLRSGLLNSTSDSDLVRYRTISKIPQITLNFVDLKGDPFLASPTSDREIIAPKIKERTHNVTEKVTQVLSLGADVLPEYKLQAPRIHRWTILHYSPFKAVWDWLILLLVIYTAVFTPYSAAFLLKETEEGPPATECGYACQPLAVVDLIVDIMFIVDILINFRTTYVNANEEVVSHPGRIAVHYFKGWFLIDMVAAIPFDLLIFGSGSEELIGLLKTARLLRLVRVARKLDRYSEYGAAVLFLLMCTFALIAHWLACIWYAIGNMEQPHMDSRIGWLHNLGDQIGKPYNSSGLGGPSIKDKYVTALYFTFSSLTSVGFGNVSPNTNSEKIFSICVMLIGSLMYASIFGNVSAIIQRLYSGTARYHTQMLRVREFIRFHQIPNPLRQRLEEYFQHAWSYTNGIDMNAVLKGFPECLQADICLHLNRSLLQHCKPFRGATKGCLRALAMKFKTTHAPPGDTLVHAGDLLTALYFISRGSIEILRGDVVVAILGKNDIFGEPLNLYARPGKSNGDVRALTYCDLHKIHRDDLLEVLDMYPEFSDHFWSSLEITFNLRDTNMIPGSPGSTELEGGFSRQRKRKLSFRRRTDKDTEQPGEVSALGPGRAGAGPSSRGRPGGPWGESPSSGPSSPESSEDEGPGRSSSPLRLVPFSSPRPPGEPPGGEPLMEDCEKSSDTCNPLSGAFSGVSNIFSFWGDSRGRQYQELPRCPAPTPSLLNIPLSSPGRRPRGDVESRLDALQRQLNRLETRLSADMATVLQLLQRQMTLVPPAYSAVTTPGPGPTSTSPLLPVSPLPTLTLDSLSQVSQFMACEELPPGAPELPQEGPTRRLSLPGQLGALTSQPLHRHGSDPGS
row,SMILES,"hERG current change (%, negative = inhibition) at 10uM [%]"
1,CCOc1cc(CNCCc2ccc(S(N)(=O)=O)cc2)ccc1OCC(=O)NC(C)(C)C.Cl,4.8
2,COc1ccc2c(c1OC)C(=O)OC2C1c2cc3c(cc2CCN1C)OCO3 (centres unmarked),6.25
3,Cc1c(C(O)CN2CCC(C(N)=O)CC2)c2ccccc2n1C (centres unmarked),-3.73
4,Cn1c(=O)n(C)c2cc(N3CCOCC3)c(NC(=O)c3cccc(Cl)c3)cc21,5.25
5,Cc1ccc(S(=O)(=O)N(CCCO)Cc2cc3c(C)ccc(C)c3[nH]c2=O)cc1,-45.9
6,Cc1ccccc1S(=O)(=O)Cc1ccc(C(=O)NCCN2CCCCC2C)o1 (centres unmarked),-39.3
7,CCN(CC)CCSc1nnc2c3ccccc3n(Cc3ccccc3)c2n1,-75.4
8,Cc1cccc(C(=O)O/N=C(\N)Cc2ccc([N+](=O)[O-])cc2)c1,-64.3
9,Clc1cccc(Oc2cnc3ccccc3n2)c1,-25.8
10,COc1cc(C(=O)N2CCC(C(=O)Nc3cccc(C(C)=O)c3)CC2)cc(OC)c1OC,-2.12
11,COc1ccccc1C(=O)NNC1=NS(=O)(=O)c2ccccc21,20.3
12,Cc1cc(OCC(=O)NCC(O)c2ccccc2)c2c3c(c(=O)oc2c1)CCC3 (centres unmarked),16.1
13,O=C(CN1CCN(S(=O)(=O)c2ccc(Cl)cc2)CC1)NC1CCCC1,-50.2
14,CCOC(=O)Nc1ccc2nc(N3CCCCCC3)sc2c1,-50.6
15,C/C(=N\Nc1ccc([N+](=O)[O-])cc1)c1ccc(N2CCOCC2)cc1,4.46
16,CCOC(=O)C1(CCCc2ccccc2)CCN(C(=O)CCOC)CC1,-46.8
17,CC(Oc1ccccc1F)c1nnc(SCC(=O)NCc2ccc3c(c2)OCO3)o1 (centres unmarked),-32.1
18,C#Cc1ccc([C@H]2C=C(C(=O)N3CCN(Cc4ccc5c(c4)OCO5)CC3)O[C@@H](OCc3ccc(CO)cc3)C2)cc1,-7.23
19,CC(=O)N1CCN(c2ccccc2NC(=O)c2ccc(C#N)cc2F)CC1,-49.6
20,COc1ccc(NC(=O)CN2CCN(CC(=O)Nc3ccc4c(c3)OCO4)CC2)cc1,-78.1
21,CCCc1ccc(OCC(O)CN2CCN(CCO)CC2)cc1.Cl (centres unmarked),-13.7
22,Cn1c(CNc2ccccn2)c(C#N)c2ccccc21,-6.94
23,COc1ccc(C(=O)N/C(=C/c2ccco2)C(=O)NCc2ccco2)cc1,-30.1

row,SMILES,"hERG current change (%, negative = inhibition) at 10uM [%]"
1,CCC1=Nc2ccc(Br)cc2C(c2ccccc2)N1CC(=O)OC (centres unmarked),-59.1
2,CCOC(=O)C1CCN(C(=O)CN2C(=O)c3ccccc3Sc3ncccc32)CC1,6.06
3,CCCCCCn1c(O)c(C=NCCN2CCCCC2)c(=O)[nH]c1=O,-51.9
4,COc1ccc(CCC(=O)OCC(=O)Nc2sccc2C(N)=O)cc1,-5.4
5,O=C(O)c1ccc(-n2ccnc2)c([N+](=O)[O-])c1,32.1
6,CC1CC(Nc2ccccc2N)=CC(=O)O1 (centres unmarked),11.7
7,O=C(O)COc1ccc(Br)cc1/C=N\Nc1ccccn1,15.2
8,Cl.Fc1ccc(Nc2nc(NCc3ccco3)c3ccccc3n2)cc1,-37.2
9,CCN(CC(=O)Nc1ccc(NC(C)=O)cc1)C(=O)c1oc2ccccc2c1C,-20.2
10,O=C(CN1CCOCC1)Nc1ccc(Br)cc1C(=O)c1ccccc1,-32.4
11,Brc1cccc(OCCN2CCCCC2)c1.O=C(O)C(=O)O,-21.3
12,COC(=O)c1cc(OC)c(OC)cc1NC(=O)Cc1cccs1,0.709
13,O=C(CCc1ccccc1)Nc1cc2c(cc1Cl)OCCO2,-7.19
14,CCOC(=O)c1c(S(=O)(=O)N2CCCC(C(=O)Nc3ccc(C)cn3)C2)c(C)n(C)c1C (centres unmarked),19.7
15,O=C(O)c1ccc(-n2nnnc2SCc2ccccc2)cc1,8.05
16,CN1CCN(C(=O)/C(=C/c2ccccc2F)NC(=O)c2ccccc2)CC1,-29.2
17,COc1ccc(C(=O)C2CCCN(Cc3ccc4nonc4c3)C2)cc1OC (centres unmarked),-67.4
18,CN(C)CCN(C(=O)c1ccc(S(=O)(=O)N(C)c2ccccc2)cc1)c1nc2ccc(Cl)cc2s1.Cl,-13
19,CC(=O)N1CCN(c2ccccc2NC(=O)COc2cc(C)cc(C)c2)CC1,-52.4
20,Clc1ccc(-c2c[n+](Cc3ccc(Cl)cc3Cl)c3n2CCCCC3)cc1.[Br-],-66
21,COc1ccc(Cl)cc1NC(=O)CN1CCN(C(=O)N2CCOCC2)CC1,-38.8
22,Cl.O=C(O)C1CCN(Cc2ccccn2)CC1,16.2
23,COc1ccc(NC(=O)CSc2nc3ccccc3c(=O)n2CCCN2CCOCC2)c(OC)c1,-34.6

row,SMILES,"hERG current change (%, negative = inhibition) at 10uM [%]"
1,Cc1cc(C)n(Cc2ccc(C(=O)Nc3ccc(Br)cc3C)o2)n1,-19.4
2,Cc1cc(C)nc(-n2nc(C)cc2NC(=O)CN2CCC(C)CC2)n1,-65.6
3,COc1ccccc1CNC(=O)CCCOc1cc(=O)n(C)c2ccccc12,4.57
4,CCSc1ccccc1C(=O)Nc1cccnc1,-5.83
5,Cc1ccc(-n2c(C)cc(/C=N/NC(=O)c3ccncc3)c2C)cc1C,17.3
6,COCCOCC(O)CN1CCN(c2ccccc2)CC1.O=C(O)C(=O)O (centres unmarked),-3.37
7,CCn1cc(C(=O)NCc2ccco2)c(=O)c2cc(F)c(N3CCN(C(=O)c4ccco4)CC3)cc21,-26.4
8,CCN(CC(=O)Nc1c(F)cccc1F)C(=O)c1csc2c1CCCC2,7.01
9,COc1ccc(C(=O)Nc2ccnn2C2CCN(CC3CC=CCC3)CC2)cc1 (centres unmarked),-37.4
10,O=C1C(Cc2cccc([N+](=O)[O-])c2)S/C(=N/N=C/c2ccco2)N1c1ccccc1 (centres unmarked),2.64
11,Cc1nn(-c2ccccc2)c2c1C1(C(=O)N(C(C)C)c3ccccc31)C(C#N)=C(N)O2 (centres unmarked),-1.88
12,COc1ccc(S(=O)(=O)NCC(c2cccnc2)N2CCN(C)CC2)cc1OC (centres unmarked),10.7
13,FC(F)(F)c1cccc(Nc2cc(-c3ccccc3)nc3ncnn23)c1,13.5
14,CN(/N=C/c1cccc(Br)c1)C1=NS(=O)(=O)c2ccccc21,-11.8
15,O=C(O)C(Cc1c[nH]c2ccccc12)N1CCS(=O)(=O)CC1 (centres unmarked),16.3
16,Cc1ccc(NC(=O)c2ccccc2NC(=O)c2cccs2)cc1,20.1
17,COCCn1c(C)cc(C(=O)CSc2ccc(NC(C)=O)cc2)c1C,12.4
18,Cc1noc2ncnc(Sc3ccc(Cl)cc3)c12,16.3
19,COc1ccc(CNCCc2ccc(Cl)cc2Cl)cc1,-22.2
20,Cl.O=C(c1ccc(Cl)cc1)N1CCN(CCc2ccccn2)CC1,-69
21,Cc1ccc(C(=O)N2CCC(C(=O)c3c(C)cc(C)cc3C)CC2)cc1,-38.5
22,O=C(Nc1ccccc1)C1CCN(C(=O)c2ccc([N+](=O)[O-])cc2)CC1,-71.4
23,CCOc1ccc(OCCC(=O)N(CC)CC(=O)NCc2ccc(Cl)cc2)cc1,-60.5

row,SMILES,"hERG current change (%, negative = inhibition) at 10uM [%]"
1,Cc1ccc(Cc2c(C)c(C#N)c3[nH]c4ccccc4n3c2=O)cc1,11.4
2,CCc1ccccc1NC(=O)CNC(=O)c1cc(C2CC2)nn1-c1ccccc1,-28.8
3,CC(C)CNC(CC(=O)Nc1cccc([N+](=O)[O-])c1)C(=O)O (centres unmarked),-1.01
4,Cc1ccc(O)c(-c2cc3ccccc3[nH]2)c1,-15.8
5,O=C(Nc1ccccc1Cl)O/N=C(/c1ccccc1)c1ccccn1,6.47
6,CCOc1ccc(N=Cc2c(O)c3ccccc3oc2=O)cc1,3.29
7,C=CCc1cc(C=O)cc(OCC)c1OCc1ccc(Cl)cc1,31.4
8,Cl.Oc1ccc2c3c1O[C@H]1c4[nH]c5ccccc5c4C[C@@]4(O)[C@@H](C2)N(CC2CC2)CC[C@]314,-63
9,CCc1nnc(NC(=O)C2CC(=O)N(CCc3ccc(F)cc3)C2)s1 (centres unmarked),4.54
10,CCOC(=O)Nc1ccc2c(c1)Sc1ccccc1N2C(=O)CCN1CCOCC1,-17.6
11,CCOc1cc(C(=O)N/N=C(\C)Cc2ccc(OC)cc2)cc(OCC)c1OCC,-3.15
12,O=C(COc1ncnc2ccccc12)Nc1ccc(Cl)c([N+](=O)[O-])c1,-7.85
13,COc1ccc2[nH]cc(C(O)CN3CCC(C(N)=O)CC3)c2c1 (centres unmarked),12
14,COc1ccc(CN(C)CC2CCCN(CCc3ccc(Cl)cc3)C2)cc1OC (centres unmarked),-88.5
15,O=C(/C=C/c1ccccc1)N1CCC(N2CCC(C(=O)N3CCOCC3)CC2)CC1,-23.4
16,Cc1c(Cl)cccc1NC(=O)CSc1nc2ncc(Cl)cc2[nH]1,17.7
17,Cc1ccc(S(=O)(=O)Nc2cccc(C(=O)NCCCN3CCOCC3)c2)cc1F,-10.2
18,COc1ccc(-c2nc(C#N)c(N3CCN(C(=O)c4ccco4)CC3)o2)cc1OC,0.504
19,CC(=O)Nc1cccc(NC(=O)CSc2nnc(Cc3cccn3C)n2-c2ccc(C)cc2)c1,-11.9
20,COC(=O)c1ccc(C2Nc3ccc(/C(C)=N/NC(=O)C(OC)c4ccccc4)cc3C3C=CCC32)cc1 (centres unmarked),-76.2

# From publication PMC4336329 (PLoS ONE, 2015)
